Screening results deposited in PubChem by several laboratories.
Rows were chosen to be rich in hits. Some 1.9% of all compounds tested hit in one or more screens of this group.
MLLE-PAM2 inh – inhibitors of microRNA-mediated deadenylation, human PABP1 MLLE binding. P11940. GST-MLLE / FITC-PAM2 fluorescence polarization. inhibition, % at 20 µM. hit rate 0.36% among 360,000. AID 588489; in the data active = inhibition above about 35%, passing the limit was not always enough
14-3-3 Bad PPI – disrupts binding of bovine 14-3-3 zeta to phospho-Bad peptide; P63103; TR-FRET 14-3-3zeta/Dy647-pBad peptide displacement, 1 h; inhibition, % at 21.7 µM; hit rate 0.71% among 220,000; AID 781;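 active = inhibition above about 70%, limit read from the data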
Target sequence (P63103 whole entry, looked up): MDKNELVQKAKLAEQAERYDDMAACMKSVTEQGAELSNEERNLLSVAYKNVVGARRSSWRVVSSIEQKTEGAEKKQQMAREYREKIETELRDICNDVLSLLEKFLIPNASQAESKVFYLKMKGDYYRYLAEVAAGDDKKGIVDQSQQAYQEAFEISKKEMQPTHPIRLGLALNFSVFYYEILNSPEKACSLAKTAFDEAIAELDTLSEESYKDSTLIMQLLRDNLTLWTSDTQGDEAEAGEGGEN
eIF4E 4G PPI – eIF4E/eIF4G interaction inhibition in translation initiation. inhibition, % at 21.7 µM. hit rate 0.37% among 220,000. P63073+Q04637. AID 782. TR-FRET eIF4E-eIF4GI(517-606) binding, 2 h;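 active = inhibition above about 30%, limit read from the data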
eIF4H inh – inhibitors of RNA binding by human eIF4H; Q15056; inhibition, % at 35 µM; eIF4H fluorescence polarization binding assay; hit rate 0.94% among 290,000;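 note: calls also rest on retests at 20 µM and on dose response follow-up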
PABP FP inh – PABP-poly(A) binding inhibition | P11940 | PABP-poly(A) RNA binding, fluorescence polarization | calls only at 35 µM | hit rate 1% among 290,000;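 note: calls also rest on retests at 20 µM and on dose response follow-up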
Large screens that a line does not name were inactive; ! = not active in a repeat. Unless noted, the rule behind the calls is not given here.

Cc1nc(-c2cccnc2)sc1C(=O)Nc1ccc(Cl)cc1	none
O=C(Nc1cccs1)Nc1c(F)c(F)cc(F)c1F	eIF4H inh 69, PABP FP inh active
O=C(/C=C/c1ccc(OCCCF)cc1)Nc1ccnc(-c2ccncc2)n1	none
CCN(CC)c1ccc(NC(=O)CCCOc2cccc(C)c2)cc1	eIF4E 4G PPI 34.0
Cc1ccc(C(=O)OCC(=O)Nc2ccc3c(c2)OCO3)c(O)c1	none (no result: 14-3-3 Bad PPI, eIF4E 4G PPI, eIF4H inh, PABP FP inh)
CCOC(=O)c1cc(-c2cccc([N+](=O)[O-])c2)n[nH]1	14-3-3 Bad PPI 81
O=C(Nc1ccc(OC(F)F)cc1)Nc1cccc(C(F)(F)F)c1	none
O=C(CSc1ccc(-c2ccco2)nn1)N1CCCCC1	PABP FP inh active
O=C(O)c1ccccc1-n1ncc2c1/C(=C/c1ccc(Cl)cc1)CC2	14-3-3 Bad PPI 79 (no result: MLLE-PAM2 inh)
Cc1ccccc1NC(=S)Nc1cccc2cnccc12	none
Fc1ccccc1NC(=S)Nc1cccc2cnccc12	MLLE-PAM2 inh 37, eIF4H inh 58
Cc1ccccc1NC(=O)CN1C(=O)S/C(=C\c2ccc(-c3cc(C(=O)O)ccc3C)o2)C1=O	eIF4H inh inconclusive, PABP FP inh inconclusive
O=C(N/N=C/c1ccco1)c1cccc(N2CCCC2=O)c1	eIF4H inh 91
Cc1cncc(NCc2cccc(Cl)c2)n1	none (no result: 14-3-3 Bad PPI, eIF4E 4G PPI, eIF4H inh, PABP FP inh)
Nc1c(/C=C2/C=CC(=O)C(O)=C2)c(=O)nc2sc(CC(=O)N3CCCC3)nn12	eIF4H inh 55.2, PABP FP inh active (no result: 14-3-3 Bad PPI, eIF4E 4G PPI)
Cc1cc(NC(=O)CSC2=NCCS2)no1	MLLE-PAM2 inh 44
O=C1OC(Nc2cc(Br)cc3cccnc23)c2ccccc21 (centres undefined)	eIF4H inh 65, PABP FP inh active
CCOC(=O)SC1=N/C(=C\c2ccc(N(C)C)cc2)C(=O)S1	eIF4H inh 111, PABP FP inh active
CC1=CC2(O)OCCN(CCO)C2=CC1=O (centres undefined)	eIF4H inh 82
CC(C)(C)OC(=O)NCCCCCNC(=O)c1ncn2c1c(=O)[nH]c1ccccc12	none (no result: 14-3-3 Bad PPI, eIF4E 4G PPI, eIF4H inh, PABP FP inh)
COc1cccc2sc3ccc(NCCC4CCCN4C)cc3c(=O)c12 (centres undefined)	eIF4H inh 78.8, PABP FP inh active (no result: 14-3-3 Bad PPI, eIF4E 4G PPI)
CCOc1cc(C2C3=C(CCCC3=O)NC3=C2C(=O)CCC3)cc(Cl)c1O	none
COc1ccc(OC)c(-c2cc(C(=O)Nc3ccc(F)cc3F)no2)c1	14-3-3 Bad PPI 87.7
CCC(=O)NC(=S)Nc1cc(C(=O)O)ccc1OC	none
COCCNC(=O)c1c(C)cc(C)cc1C	none
COc1ccccc1NS(=O)(=O)c1cc(NC(C)=O)ccc1N1CCCCC1	none
CCNC(=O)C1=C(O)c2sccc2N(C)S1(=O)=O	eIF4E 4G PPI 37
COc1ccc(C(=O)Oc2cccnc2)cc1OC	14-3-3 Bad PPI 73.1
COc1cc(C2C(C#N)=C(N)Oc3cc(C)oc(=O)c32)cc(OC)c1OC (centres undefined)	none
N#Cc1cnn(-c2ccccc2)c1NC(=O)CN1CCN(c2ccccc2)CC1	none
CCCN1C(=O)c2cc(C(=O)NC3CCCCCC3)ccc2C1O (centres undefined)	none
CN(Cc1ccccc1)C(=O)c1[nH]cnc1C(=O)N[C@@H](CCCCNC(=O)OC(C)(C)C)C(=O)OC(C)(C)C	eIF4H inh 84, PABP FP inh active
N#CCCN(C(=O)CSc1ccc2c(c1)OCCO2)c1ccccc1	MLLE-PAM2 inh 41
Cc1c(Cl)c([N+](=O)[O-])nn1Cc1ccc(C(=O)N/N=C\c2cccc(Br)c2)o1	none
CCOc1ccc(N2C(=O)CC(Sc3ccccc3C(=O)O)C2=O)c([N+](=O)[O-])c1 (centres undefined)	MLLE-PAM2 inh 40.5
CCOC(=O)C1=CCC(c2cccn2C(=O)OC(C)(C)C)N(S(=O)(=O)c2ccc(C)cc2)C1 (centres undefined)	none (no result: 14-3-3 Bad PPI, eIF4E 4G PPI, eIF4H inh, PABP FP inh)
Cc1ccc(-c2cc(-c3ccccc3Cl)c(C#N)c(N)n2)o1	eIF4H inh 66, PABP FP inh active
CC(C)(C)c1nc(CN2CCOCC2)cc(CN2CCOCC2)c1O	14-3-3 Bad PPI 79
Nc1ccc(O)cc1C(=O)OCC(=O)c1ccc(C2CCCCC2)cc1	eIF4H inh 93.3, PABP FP inh active
Cc1ccc(C(=O)NCc2ccccn2)cc1NC1=NC2CS(=O)(=O)CC2S1 (centres undefined)	none (no result: 14-3-3 Bad PPI, eIF4E 4G PPI)
CCCOc1ccc(C(=O)Nc2ccc(N3CCN(C(=O)c4ccco4)CC3)cc2)cc1	none (no result: 14-3-3 Bad PPI, eIF4E 4G PPI)
CCCC[n+]1c2ccccc2cc2ccccc21	PABP FP inh active (no result: 14-3-3 Bad PPI, eIF4E 4G PPI)
ON/C=N/C(=S)Nc1ncc(C(F)(F)F)cc1Cl	MLLE-PAM2 inh 38
Cc1ccc(-n2c(SCc3cc(=O)n4ccsc4n3)nnc2-c2cccnc2)c(C)c1	eIF4H inh 60
C=CCn1c(Cc2ccccc2)n[nH]c1=S	none
CCSC1=N/C(=C\c2ccc(C(=O)O)cc2)C(=O)S1	none
O=C(N/N=C/c1ccco1)c1cccc(NC(=O)c2cccc(Cl)c2)c1	none (no result: 14-3-3 Bad PPI, eIF4E 4G PPI)
CCCCC[n+]1cccc2c3ccccc3ccc21	none
O=C(NCc1ccc2c(c1)OCO2)c1cc(-c2ccccc2)nn1CC1CC(c2cccnc2)=NO1 (centres undefined)	none (no result: 14-3-3 Bad PPI, eIF4E 4G PPI, eIF4H inh, PABP FP inh)
Cc1cc(C(=O)OCC(=O)NCc2ccccc2Cl)c(C)o1	14-3-3 Bad PPI 72
COc1ccc(CN(C)C(=O)COC(=O)c2cc([N+](=O)[O-])ccc2N2CCCC2)c(OC)c1OC	none (no result: 14-3-3 Bad PPI, eIF4E 4G PPI, eIF4H inh, PABP FP inh)
CON/C=N/C(=S)Nc1ncc(C(F)(F)F)cc1Cl	MLLE-PAM2 inh 42
COc1ccc(C2C(C#N)=C(N)Oc3cc(C)n(Cc4ccco4)c(=O)c32)cc1 (centres undefined)	none
Oc1c(C=Nc2cccc3cccnc23)sc2ccccc12	eIF4H inh 125.1, PABP FP inh active (no result: MLLE-PAM2 inh)
O=C1NC(=S)S/C1=C/c1ccc(N2CCOCC2)o1	eIF4H inh 87, PABP FP inh active
Cc1ccc(NC(=O)COC(=O)C2CC2(Cl)Cl)cc1C (centres undefined)	none
CCCCCc1ccc2cc(C#N)ccc2n1	none (no result: 14-3-3 Bad PPI, eIF4E 4G PPI, eIF4H inh, PABP FP inh)
Clc1ccc(C2Nc3cccc4cccc(c34)N2)c(Cl)c1	none (no result: 14-3-3 Bad PPI, eIF4E 4G PPI, eIF4H inh, PABP FP inh)
O=S(=O)(c1ccc(N2CCN(Cc3ccccc3)CC2)nc1)N1CCCC1	none (no result: 14-3-3 Bad PPI, eIF4E 4G PPI, eIF4H inh, PABP FP inh)
O=C(c1ccc(NC2=NC3CS(=O)(=O)CC3S2)cc1)N1CCN(c2ccc([N+](=O)[O-])cc2)CC1 (centres undefined)	none (no result: 14-3-3 Bad PPI, eIF4E 4G PPI)
COc1ccc(OC)c(NC(=O)CS(=O)(=O)Cc2ccccc2)c1	none (no result: 14-3-3 Bad PPI, eIF4E 4G PPI)
CCN(CC)c1ccc(/C=N/NC(=O)c2nnn(-c3nonc3N)c2-c2ccc(C)cc2)cc1	none (no result: 14-3-3 Bad PPI, eIF4E 4G PPI)
CC1(OC(=O)c2cccs2)C(=O)C=C2C=C3CCCN3C=C2C1=O (centres undefined)	eIF4H inh 94.9, PABP FP inh active
COc1ccc(CN(CC(=O)NCc2ccccc2)C(=O)c2csnn2)cc1	none
COc1ccc2cc3c(N)nn(C(=O)c4cccc(F)c4)c3nc2c1	eIF4E 4G PPI 75
COc1ccc(-c2nnc(CSc3ncnc4sc5c(c34)CCC5)o2)cc1OC	eIF4H inh 53.2, PABP FP inh active (no result: 14-3-3 Bad PPI, eIF4E 4G PPI)
